High-throughput results: PubChem BioAssay, National Center for Advancing Translational Sciences (NCATS)
Most compounds without a hit are left out; they make up all but 5.5% or so of the library.
VP16 counter – inhibits Gal4-VP16 luciferase reporter, ROR gamma counter-screen; AID 2546; 3.5% of 310,000 active; Potency, µM (doses to about 53.6 µM), for inactives: top-dose activity, negative = inhibition, most hits filed as inhibitors; Drosophila S2 Gal4-VP16 UAS-luciferase, luminescence, 20 h;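 further: Gal4-VP16 expression switched on by copper sulfate through the metallothionein promoter; on the % scale 0 is the no-effect control and ±100 the full control effect; nearly all actives have a fitted effect of over 50% in size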
uPA surface inh – cell surface uPA generation inhibition; cell surface uPA generation assay, qHTS; Potency, µM (doses to about 38.3 µM), for inactives: at the top dose activity change, negative = inhibition, hits mostly inhibitors; 0.31% of 330,000 active; AID 540303; active means well fitted inhibition curve with a large enough effect; inconclusive means small, poorly fitted or top-dose-only effect; inactive means no such curve, though single readings can be large or run the other way; tested in mouse RAW 264.7 cells; further: on the % scale 0 is the no-effect control and ±100 the full control effect; nearly all actives have a fitted effect of over 55% in size
Mito fusion act – blocks mitochondrial division or promotes mitochondrial fusion; S. cerevisiae fusion-defective mutant growth rescue, CellTiterGlo 48 h; Potency, µM (highest dose often 46.1 µM), for inactives: top-dose growth rescue (activation), usual class: activators; 0.23% of 320,000 active; AID 485298; further: % of control where 0% means no effect; nearly all actives have a fitted effect of over 45% in size
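Read-out: ATP-based luminescence (CellTiterGlo, 10 min ambient) reporting growth of fusion-defective ts yeast after 48 hours at 37C on glycerol/ethanol YPEG medium in the presence of compound.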
BCR signal inh – chronic active BCR signaling inhibition | ABC-DLBCL IkBa-CBG/CBR reporter, luminescence ratio, 4 h | Potency, µM (highest dose often 46.1 µM), without a hit: top-dose activity change, negative = inhibition, hits mostly inhibitors | 0.05% of 340,000 active | AID 493014; active means well fitted inhibition curve with a large enough effect in the signal ratio, with a control signal flat, not every such curve was filed as active; inconclusive means small, poorly fitted or top-dose-only effect, or effect the other way, or a change in a side signal; the % refers to the signal ratio;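 further: plate controls were basal doxycycline-induced cells for no effect and cells given 10 µM MG132 for full effect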
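Concentration-response series (up to 46 uM) were applied to TMD8 dual-reporter cells for 4 h at 37C with doxycycline. Green/red ratio, after filter-overlap correction, defined %Activity; red signal alone was normalised to basal cells and zero luminescence.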
a7 integrin act – activators of alpha7 integrin expression for muscular dystrophy; alpha7betagal myoblasts, beta-gal FDG fluorescence, 48 h; Potency, µM (top dose mostly 38.3 µM), inactives show top-dose activation, hits mostly activators; 0.064% of 350,000 active;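 further: 100% = response of the positive control SU9516; nearly all actives have a fitted effect of over 60% in size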
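alpha7betagal+/- myoblasts (passage 13, 250/well) treated 48 h at 37C with compounds at 1:260 dilution of DMSO stock. Lysed, then beta-galactosidase activity read as FDG fluorescence (ex 480/em 540) after 30 min, with pre-read for autofluorescence.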
RORgamma inh – ROR gamma (mouse) transcription inhibition. P51450. Drosophila S2 Gal4-RORgamma UAS-luciferase reporter, 20 h. Potency, µM (top dose mostly 53.6 µM), for the others: at the highest dose activity change, negative = inhibition, most hits filed as inhibitors. 5.4% of 310,000 active. AID 2551; further: on the % scale 0 is the no-effect control and ±100 the full control effect; nearly all actives have a fitted effect of over 60% in size
Target sequence (P51450 whole entry, looked up, the tested form may be a part): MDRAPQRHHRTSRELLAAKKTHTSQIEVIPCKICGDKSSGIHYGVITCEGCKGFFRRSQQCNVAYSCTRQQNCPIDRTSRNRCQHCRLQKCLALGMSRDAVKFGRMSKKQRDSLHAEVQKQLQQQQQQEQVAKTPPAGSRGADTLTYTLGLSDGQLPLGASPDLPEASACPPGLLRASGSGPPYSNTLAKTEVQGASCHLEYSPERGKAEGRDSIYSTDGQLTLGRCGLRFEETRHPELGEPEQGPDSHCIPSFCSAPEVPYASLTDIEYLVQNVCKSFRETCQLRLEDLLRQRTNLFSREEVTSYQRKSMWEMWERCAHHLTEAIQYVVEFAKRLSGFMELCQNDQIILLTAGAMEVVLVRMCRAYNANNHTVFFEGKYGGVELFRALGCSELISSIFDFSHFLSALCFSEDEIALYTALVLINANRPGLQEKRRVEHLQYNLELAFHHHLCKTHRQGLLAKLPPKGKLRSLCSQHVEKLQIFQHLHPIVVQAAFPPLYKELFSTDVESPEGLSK
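In this cell-based reporter format, copper sulfate (700 uM final) drives Gal4–ROR gamma fusion expression from a metallothionein promoter in Drosophila Schneider cells; compounds preincubated 1 hr, reporter read after 20 hr at ambient temperature.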
Active calls of the source: *; u = inconclusive; x = no result shown; [ ] = remark or other dose. Unless noted, the call rests on the fitted dose curve; in most records, active means well fitted curve in the direction sought with a large enough effect; inconclusive means small, poorly fitted or top-dose-only effect, or another doubt; inactive means no such curve, though single readings can be large; an effect the other way counts as inactive or inconclusive. Potency means the concentration at half of the fitted maximal effect.

SMILES	VP16 counter	uPA surface inh	Mito fusion act	BCR signal inh	a7 integrin act	RORgamma inh
c1ccc(CNc2ccnc(-c3ccc4c(c3)OCO4)n2)cc1	-5%	x	x	x	x	32%
O=C(NC(=S)N1CCN(c2ccc(F)cc2)CC1)c1cccs1	0.56µM*	-5%	23%	u	-15%	45µM*
Cc1c(Cl)cccc1NC(=S)N(Cc1cccs1)C1CCCC1	u	-3%	-6%	-13%	-25%	11µM*
CCN(CC)CCOC(=O)c1ccc(NC(=O)CCCN2C(=O)/C(=C/c3cccs3)SC2=S)cc1	11µM*	u	-14%	u	-52%	22µM*
Cn1nnnc1Sc1ncnc2scc(-c3ccccc3Br)c12	x	u	8%	u	x	x
C=C[C@@]1(C)CC(=O)[C@@]2(O)[C@@]3(C)[C@@H](O)CCC(C)(C)[C@@H]3[C@H](O)[C@H](OC(C)=O)[C@@]2(C)O1	-7%	x	x	x	x	-2%
CS(=O)(=O)N1CCC2(CCCN(C(c3ccccc3)c3ccccc3)C2)CC1	-3%	x	x	x	x	18%
Cc1ccc(C(=O)NC(=S)N2CCN(C)CC2)cc1Br	x	-1%	-10%	-18%	5%	x
CS(=O)(=O)N(CC(=O)N1CCN(c2ccccc2F)CC1)C1CCCCC1	7%	0%	2%	4%	-4%	-1%
NC(=O)NC(=O)COC(=O)CCCSc1nc2ccccc2s1	8.9µM*	3%	2%	u	4%	11µM*
O=C(CSCCOc1ccccc1)NCc1ccncc1	1%	-2%	-3%	0%	-17%	13%
Cc1nc2ccccn2c1C(=O)NC1CCCc2ccccc21 (centres undefined)	13µM*	u	22%	-4%	-25%	u
CNCc1ccccc1Sc1ccc(O)c(O)c1	7.1µM*	-11%	-1%	u	-57%	8.9µM*
CC(=O)c1cccc(NC(=O)C(C)OC(=O)C2=NNC(=O)CC2)c1 (centres undefined)	x	2%	x	2%	4%	x
O=C(CSc1nnc(CNc2ccc(Cl)cc2)o1)Nc1nc2c(s1)CCCC2	u	-7%	0%	1%	-3%[7.66 µM]	11µM*
COc1ccc(NC(=O)CSc2nc3nc(C)c(Cc4ccccc4Cl)c(C)n3n2)cc1OC	x	x	x	-4%	x	x
O=C(O)c1ccc(NC(=S)NC(=O)c2ccc3ccccc3c2)cc1	-4%	-3%	-1%	u	19%	u
COc1ccc(-c2n[nH]c(=S)n2-c2ccc(C)cc2)cc1OC	u	2%	-2%	u	-16%	16µM*
Cc1cnc(C(=O)Nc2nnc(C)s2)cn1	11%	-4%	-8%	0%	10%	u
O=C(CSc1ncnc2c1oc1ccccc12)NCc1ccco1	20µM*	-14%	3%	1%	-19%	u
N#Cc1ccc(-c2nc3ccccc3c(=O)n2O)cc1	u	3%	8%	6%	-19%	16µM*
S=c1[nH]nc(-c2ccc(Br)cc2)n1-c1ccc(Br)cc1	u	2%	8%	6%	u	11µM*
Cc1ccsc1/C=C1\Oc2cc(O)ccc2C1=O	x	x	x	x	7%	x
Cc1cccc(NC(=O)c2cc(NC(=O)C3CCCCC3C(=O)O)ccc2Cl)n1 (centres undefined)	1%	13%	-2%	-1%	-17%	-18%
O=S(c1ccccc1O)S(=O)c1ccccc1O (centres undefined)	x	-5%	x	x	-10%	x
SMILES	VP16 counter	uPA surface inh	Mito fusion act	BCR signal inh	a7 integrin act	RORgamma inh
O=C(O)c1ccc(C[n+]2c(-c3ccccc3)csc2Nc2ccccc2)cc1	-17%	-5%	u	11%	-23%	5.6µM*
O=C(N/N=C/C(Br)=C/c1ccccc1)c1ccncc1	-8%	u	-4%	u	-64%	-1%
CC(NS(=O)(=O)c1ccc(Cl)cc1)C(=O)NCCC1=CCCCC1 (centres undefined)	-8%	0%	-4%	2%	37%	22%
Cc1cc(C)cc(N2CC(C(=O)NC3CCCCC3)CC2=O)c1 (centres undefined)	-12%	6%	-4%	0%	-22%	0%
Cc1cc(C)n(CCC(=O)N/N=C/c2ccc(O)cc2O)n1	-10%	-14%	-4%	-20%	47%	u
Cc1ccc(-n2c(C)cc(/C=N/NC(N)=S)c2C)cc1	4.5µM*	6%	28%	-20%	-35%	2.8µM*
O=C(CC12CC3CC(CC(C3)C1)C2)NC(=S)NCc1ccco1	u	-21%	-1%	1%	1%	3.5µM*
CC(C)CCCC(C)C1CCC2C3CC(O)[C@@]4(O)CC(O)CC[C@@]4(C)C3CC[C@@]12C (some centres undefined)	-15%	x	x	x	x	-27%
COc1ccc([N+](=O)[O-])c(C=CC(=O)c2ccccn2)c1	x	x	x	x	-64%	x
COc1ccc(C)cc1N=Nc1ccc(O)c2ncccc12	0.63µM*	3.5µM*	8%	-6%	-45%	0.79µM*
C/C(=N\NC(=O)c1ccc(CSc2cccc3cccnc23)cc1)C1CCCCC1	-4%	-1%	7%	-2%	10%	-21%
COc1ccc(-c2nc(-c3ccccc3)c(Nc3c(C)cccc3C)o2)cc1	1%	x	x	x	x	-13%
COc1cccc(C(=O)NNC(=O)C(=O)Nc2ccc(OC)cc2OC)c1	1%	-2%	5%	-12%	-41%	14µM*
Cc1cccc(Cn2c(C)nc3c(N)c(C)c(C)cc32)c1	u	7%	3%	-5%	-9%	13µM*
CCCc1ccc(-c2cc(C(=O)NC3=NCCS3)c3ccccc3n2)cc1	1.6µM*	-8%	9%	-9%	8%	1.8µM*
O=S(=O)(Nc1cccnc1)c1ccc(Br)c2ccccc12	-22%	7%	-2%	1%	25%	u
CC(O)CCC(=O)NNC(=S)Nc1ccccc1 (centres undefined)	0%	1%	-7%	0%	14%	-30%
Cc1ccccc1C(=O)c1cccn1CC(=O)NCc1ccccc1Cl	u	-9%	-3%	0%	-7%	6%
NC(=S)N/N=C/c1ccc(-c2ccc(Cl)c(Cl)c2)o1	2µM*	-3%	13%	u	-32%	2.5µM*
